This passage reports outcome results from PubChem BioAssay AID2284383 (EPA ToxCast).

Results filed as inconclusive are left out. Calls of active or inactive are those of the source. How the source made its calls: active means hit-call score of the fitted dose curve at least 0.9, where 1 is the maximum; inconclusive means response in the unintended direction; inactive means score below 0.9.

This assay addresses human Retinoic Acid Receptor gamma (RARg) Agonism, RARG (gene 5916) (UniProt P13631). As to the kind of experiment: ERF_TW_NR_COA_hRARG: Eurofins (ERF) Nuclear Receptor (NR) Functional Coactivator Assay for human Retinoic Acid Receptor gamma (RARg) Agonism. As to the method:
ERF_TW_NR_COA_hRARG is a biochemical, single-readout assay that uses extracted gene-proteins in a cell-free assay. Measurements were taken 16 hours after chemical dosing in a 96-well plate. […] It is designed to measure FRET using a type of binding reporter as detected by fluorescence intensity of AM580 with fluorimetry technology.Data from the assay component ERF_TW_NR_COA_hRARG was analyzed at the assay endpoint, ERF_TW_NR_COA_hRARG, in the positive analysis fitting direction relative to DMSO as the negative control and baseline of activity. Using a type of binding reporter, gain-of-signal activity can be used to understand changes in binding as they relate to gene RARG. To generalize the intended target to other relatable targets, this assay endpoint is annotated to the nuclear receptor intended target family, where the subfamily is non-steroidal.
Human recombinant retinoic acid receptor […] (RARgamma) receptors expressed in bacteria are used. Test compound and/or vehicle is incubated with the 25 nM receptors and binding buffer in modified Tris-HCl buffer pH 7.4 for 16 hours at 4C. Determination of the amount of complex formed is read spectrofluorimetrically (excitation:337 nm, emission:620/665 nm). Test compound-induced increase in fluorescence by 50 percent or more (>/= 50%) relative to the 0.3 uM AM580 response indicates possible RARgamma receptor agonist activity. […]

Chain of human Retinoic Acid Receptor gamma (RARg) Agonism, RARG (gene 5916) (P13631 whole entry, looked up): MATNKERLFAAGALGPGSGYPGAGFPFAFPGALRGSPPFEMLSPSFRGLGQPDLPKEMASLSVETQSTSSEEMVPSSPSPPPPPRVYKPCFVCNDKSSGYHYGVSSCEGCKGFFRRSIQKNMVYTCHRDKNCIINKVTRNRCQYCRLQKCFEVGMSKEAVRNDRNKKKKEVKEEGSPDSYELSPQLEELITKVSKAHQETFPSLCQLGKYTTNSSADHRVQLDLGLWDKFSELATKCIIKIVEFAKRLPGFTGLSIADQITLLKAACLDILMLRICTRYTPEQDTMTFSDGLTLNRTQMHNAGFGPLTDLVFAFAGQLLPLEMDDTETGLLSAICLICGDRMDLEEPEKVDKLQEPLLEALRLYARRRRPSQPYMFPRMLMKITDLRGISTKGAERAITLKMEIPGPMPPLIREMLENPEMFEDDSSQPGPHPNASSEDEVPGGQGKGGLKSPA

As to `C[C@H]1C[C@@H]2[C@H]([C@@H](O)C[C@@]3(C)[C@H]2CC[C@]3(O)C(=O)CO)[C@@]2(C)C=CC(=O)C=C12`, the result was inactive.
